Results filed as inconclusive are left out. A call without a number means that no potency is given here. The source made the active and inactive calls. The call rests on the fitted dose curve.
biological target: D(2) dopamine receptor (Homo sapiens) (UniProt P14416); experiment: Dopamine D2 receptor (DRD2) small molecule agonists, cell-based qHTS assay (AID 1963594); conditions: HEK293-DRD2 cAMP HTRF, agonist mode, 30 min; series mostly up to 92.4 µM; further: nearly all actives have a fitted effect of over 35% in size
Sequence (P14416 whole entry, looked up): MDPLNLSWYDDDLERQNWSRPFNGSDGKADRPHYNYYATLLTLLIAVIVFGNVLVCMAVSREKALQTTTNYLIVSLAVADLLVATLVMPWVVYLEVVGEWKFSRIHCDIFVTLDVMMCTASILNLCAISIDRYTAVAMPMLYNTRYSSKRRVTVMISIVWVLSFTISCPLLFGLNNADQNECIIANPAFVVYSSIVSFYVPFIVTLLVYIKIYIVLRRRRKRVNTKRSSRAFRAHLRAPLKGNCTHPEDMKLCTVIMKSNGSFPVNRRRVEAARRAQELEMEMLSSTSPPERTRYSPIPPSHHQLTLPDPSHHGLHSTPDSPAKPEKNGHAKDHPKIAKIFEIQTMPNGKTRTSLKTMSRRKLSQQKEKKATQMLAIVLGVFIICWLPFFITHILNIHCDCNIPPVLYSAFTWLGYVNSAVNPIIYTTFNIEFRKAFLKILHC
Source text: National Center for Advancing Translational Sciences [NCATS]
Division of Preclinical Innovation [DPI]
U.S. Environmental Protection Agency [EPA]
National Institutes of Environmental Health Sciences [NIEHS]
National Toxicology Program [NTP]
U.S. Food and Drug Administration [FDA]
DRD2 is the D2 subtype of the dopamine receptor, which is coupled to Gi subtype of G protein-coupled receptor. This G protein-coupled receptor inhibits adenylyl cyclase activity. The DRD2-HEK293 cell line stably expressing D2 dopamine receptor can be used for screening agonists and antagonists of interactions between D2 and its ligands. The Hek293-DRD2 cAMP assay is based on HTRF technology. It measures changes of cAMP accumulation in response to Gi coupled GPCR activation or inhibition.
Tox21 Assay Protocol Summary:
DRD2-Hek293 cells were dispensed at 600 cells/3uL/well in 1536-well white plates using a Multidrop Dispenser. After the assay plates were incubated at a 37 C/5% CO2 incubator for 24 h, 1 uL of Ro20-1724 at final concentration of 0.1 mM was transferred to the assay plate by a Flying Reagent Dispenser. Following Ro20-1724 addition, 23 nL of compound dissolved in DMSO, positive controls or DMSO only was added to the assay plates via Wako pintool station. The assay plates were incubated at room temperature for 10 min. Next, 1 uL of NKH477 at 200nM was added into the plates. After the assay plates were incubated at room temperature for an additional 30 min, 2.5 ul/well of cAMP-d2 and 2.5 ul/well of anti-cAMP-cryptate were added respectively into the assay plates using a Flying Reagent Dispenser. The plates were incubated at room temperature for 1 h. The fluorescence intensity in the plates was measured at 340 nm excitation and 665 & 620 nm emission by an Envision plate reader.

**Q.** How did the Potency turn out when `O=C(O)/C=C/c1ccc(/C=C/C(=O)O)cc1` was run?
**A.** The Potency was “inactive”.

**Q.** For `CCOC(=N)CC(=O)OCC`, which Potency is on record?
**A.** The Potency was “inactive”.

**Q.** Which Potency does the source give for `COc1cc(C(=O)OC(COCCC(C)C)CN2CCOCC2)cc(OC)c1OC` (stereo not given) here?
**A.** The Potency was “inactive”.

**Q.** How did the Potency turn out when `CC=C(Cl)Cl` was run?
**A.** The Potency was “inactive”.

**Q.** `CCCCCCCCC=O` was tested. Which Potency did it give?
**A.** The Potency was “inactive”.

**Q.** How did the Potency turn out when `OCCCc1cccnc1` was run?
**A.** The Potency was “inactive”.

**Q.** Which Potency does the source give for `C=C(C)C(=O)OCCCC` here?
**A.** The Potency was “inactive”.

**Q.** How did the Potency turn out when `Nc1nc(N)c(-c2ccccc2)s1` was run?
**A.** Its Potency is “inactive”.

**Q.** `CCN(CC)C(C)CN1c2ccccc2Sc2ccccc21` (stereo not given) was tested. Which Potency did it give?
**A.** Its Potency is “inactive”.

**Q.** How did the Potency turn out when `O=c1[nH]cnc2nc[nH]c12` was run?
**A.** Its Potency is “inactive”.

**Q.** How did the Potency turn out when `COC(=O)NN` was run?
**A.** The Potency was “inactive”.

**Q.** `Cc1cc2c(cc1S(N)(=O)=O)S(=O)(=O)CCC2` was tested. Which Potency did it give?
**A.** The Potency was “inactive”.

**Q.** For `COC(=O)c1ccc(NC(C)=O)cc1OC`, which Potency is on record?
**A.** Its Potency is “inactive”.

**Q.** With `O=CNNC=O` as the compound, how does the Potency read?
**A.** The Potency was “inactive”.

**Q.** How did the Potency turn out when `CCN(C(=O)c1cc(C)cc(OC[C@H](C)Nc2ccncc2)c1)C(C)C` was run?
**A.** Its Potency is “inactive”.

**Q.** With `FC(F)(F)C(F)(F)C(F)(F)C(F)(F)C(F)(F)C(F)(F)C(F)(F)C(F)(F)Br` as the compound, how does the Potency read?
**A.** Its Potency is “inactive”.

**Q.** With `CCCCc1ccc2c(n1)[C@@H](c1ccc(OC)cc1C[C@H](C)C(=O)O)[C@H](C(=O)O)[C@H]2c1ccc2c(c1)OCO2` as the compound, how does the Potency read?
**A.** The Potency was “inactive”.

**Q.** `COc1cc(CNC(=O)CCCC/C=C/C(C)C)ccc1O` was tested. Which Potency did it give?
**A.** Its Potency is “inactive”.

**Q.** `O=C(O)c1cccc(N(Cc2cccnc2)c2ccc(OC(F)F)c(OC(F)F)c2)c1` was tested. Which Potency did it give?
**A.** Its Potency is “inactive”.

**Q.** Which Potency does the source give for `CCCCCCCCCCCCCCCCCCO` here?
**A.** The Potency was “inactive”.

**Q.** How did the Potency turn out when `OC1(c2ccccc2)CCNCC1` was run?
**A.** The Potency was “inactive”.

**Q.** With `COC(=O)c1ccc(I)cc1S(=O)(=O)NC(=O)Nc1nc(C)nc(OC)n1` as the compound, how does the Potency read?
**A.** The Potency was “inactive”.

**Q.** With `O=C(OCCCCCOC(=O)c1ccccc1)c1ccccc1` as the compound, how does the Potency read?
**A.** Its Potency is “inactive”.

**Q.** Which Potency does the source give for `C[Si]1(C)N[Si](C)(C)N[Si](C)(C)N1` here?
**A.** The Potency was “inactive”.

**Q.** Which Potency does the source give for `CCCCCCCC(C)=O` here?
**A.** Its Potency is “inactive”.

**Q.** With `C1CCN2C[C@@H]3C[C@@H](CN4CCCC[C@@H]34)[C@H]2C1` as the compound, how does the Potency read?
**A.** Its Potency is “inactive”.

**Q.** How did the Potency turn out when `CC(c1cc(C(C)(C)C)cc(C(C)(C)C)c1O)c1cc(C(C)(C)C)cc(C(C)(C)C)c1O` was run?
**A.** The Potency was “inactive”.

**Q.** With `OCC(O)c1ccccc1` (stereo not given) as the compound, how does the Potency read?
**A.** The Potency was “inactive”.

**Q.** For `Nc1cc([N+](=O)[O-])cc(Cl)c1O`, which Potency is on record?
**A.** The Potency was “inactive”.

**Q.** With `Nc1ncnc(Nc2ccccc2)n1` as the compound, how does the Potency read?
**A.** Its Potency is “inactive”.

**Q.** For `CC(C)C[C@H](NC(=O)[C@H](CCc1ccccc1)NC(=O)CN1CCOCC1)C(=O)N[C@@H](Cc1ccccc1)C(=O)N[C@@H](CC(C)C)C(=O)[C@@]1(C)CO1`, which Potency is on record?
**A.** Its Potency is “inactive”.

**Q.** `Cn1cccc1` was tested. Which Potency did it give?
**A.** Its Potency is “inactive”.

**Q.** With `Nc1nc(-c2ccccc2)c(Br)c(=O)[nH]1` as the compound, how does the Potency read?
**A.** Its Potency is “inactive”.

**Q.** Which Potency does the source give for `Cc1cccc2sc(N)nc12` here?
**A.** The Potency was “inactive”.

**Q.** For `C[N+]12CCC(CC1)C(OC(=O)C(O)(c1ccccc1)c1ccccc1)C2` (stereo not given), which Potency is on record?
**A.** Its Potency is “inactive”.

**Q.** How did the Potency turn out when `CN1CCN(N)CC1` was run?
**A.** The Potency was “inactive”.

**Q.** How did the Potency turn out when `CO[Si](CCC1CCC2OC2C1)(OC)OC` (stereo not given) was run?
**A.** The Potency was “inactive”.

**Q.** With `CCCCN1CCCC1C(=O)Nc1c(C)cc(C)cc1C` (stereo not given) as the compound, how does the Potency read?
**A.** The Potency was “inactive”.

**Q.** For `Cc1c(NC(C)C)c(=O)n(-c2ccccc2)n1C`, which Potency is on record?
**A.** The Potency was “inactive”.

**Q.** With `Cc1cc(S(=O)(=O)O)ccc1N=Nc1c(O)ccc2ccccc12` as the compound, how does the Potency read?
**A.** The Potency was “inactive”.

From PubChem BioAssay (Tox21)
